# Experimental data as given in the supplement of paper PMC8728848.
# This excerpt belongs to a sample that is enriched for the strongest signals.
# B1: Crocus Lectin (Crocus vernus), Q9FVA1 (protein)
# chain: MAKSLVLSSLLLALLLAAPLASLADNNVLLTGDVLHTDNQLSFESAAFVMQGDCNLVLYNEAGGFQSNTHGRGVGCTLRLNNFGQLEIHSANSNTPVWVSLRNGIPVRGDYAAVLGPDQHVTIYGPAIWSTPAPNRHERGATVSNIPRVRNVLFSSQVMSDNAQLATRDYSLVMRDDCNLALTKGSKTNIVWESGTSGRGQHCFMRLGHTGLIEISDDRLNTVWRSNTVGQEGDYVLILQINGQAVVYGPAVWSTASPARGGASAAL
# B2: Siglec-7-SA-PE-180 (Homo sapiens), Q9Y286 (protein)
# chain: MLLLLLLPLLWGRERVEGQKSNRKDYSLTMQSSVTVQEGMCVHVRCSFSYPVDSQTDSDPVHGYWFRAGNDISWKAPVATNNPAWAVQEETRDRFHLLGDPQTKNCTLSIRDARMSDAGRYFFRMEKGNIKWNYKYDQLSVNVTALTHRPNILIPGTLESGCFQNLTCSVPWACEQGTPPMISWMGTSVSPLHPSTTRSSVLTLIPQPQHHGTSLTCQVTLPGAGVTTNRTIQLNVSYPPQNLTVTVFQGEGTASTALGNSSSLSVLEGQSLRLVCAVDSNPPARLSWTWRSLTLYPSQPSNPLVLELQVHLGDEGEFTCRAQNSLGSQHVSLNLSLQQEYTGKMRPVSGVLLGAVGGAGATALVFLSFCVIFIVVRSCRKKSARPAADVGDIGMKDANTIRGSASQGNLTESWADDNPRHHGLAAHSSGEEREIQYAPLSFHKGEPQDLSGQEATNNEYSEIKIPK
# B3: FBG1 (Homo sapiens), Q9UK22 (protein)
# chain: MDGDGDPESVGQPEEASPEEQPEEASAEEERPEDQQEEEAAAAAAYLDELPEPLLLRVLAALPAAELVQACRLVCLRWKELVDGAPLWLLKCQQEGLVPEGGVEEERDHWQQFYFLSKRRRNLLRNPCGEEDLEGWCDVEHGGDGWRVEELPGDSGVEFTHDESVKKYFASSFEWCRKAQVIDLQAEGYWEELLDTTQPAIVVKDWYSGRSDAGCLYELTVKLLSEHENVLAEFSSGQVAVPQDSDGGGWMEISHTFTDYGPGVRFVRFEHGGQDSVYWKGWFGARVTNSSVWVEP
# Columns and labels:
# Experiment in all cases: glycan array binding signal (z-score within array); higher = stronger binding
# Details in all cases: glycan notation: IUPAC condensed, linker removed
# [1] = target: Fuc(a1-2)Gal(b1-3)GalNAc(b1-3)Gal(a1-4)Gal(b1-4)Glc
# Outline: (§1)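 Glycan array data came from 3228 arrays in the Consortium for Functional Glycomics database, and only arrays with an available protein sequence were kept. Glycan names were put into IUPAC-condensed notation, and columns mapping to the same glycan were averaged. The binding signal is a within-array Z-score, averaged across arrays of one protein sequence run at different concentrations or buffers and across linkers. A negative Z-score can be read as non-binding.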
# [2] = target: Fuc(a1-2)Gal(b1-4)GlcNAc(b1-3)Gal(b1-4)GlcNAc(b1-3)Gal(b1-4)GlcNAc
# Outline: as §1
# [3] = target: Fuc(a1-2)[GalNAc(a1-3)]Gal(b1-4)[Fuc(a1-3)]GlcNAc
# Outline: as §1
# [4] = target: Fuc(a1-3)[Gal3S(b1-4)]GlcNAc
# Outline: as §1
# [5] = target: Fuc(b1-3)GlcNAc
# Outline: as §1
# [6] = target: Gal(a1-3)Gal
# Outline: as §1
# [7] = target: Gal(b1-3)Gal
# Outline: as §1
# [8] = target: Gal(b1-4)GalNAc(a1-3)[Fuc(a1-2)]Gal(b1-4)GlcNAc
# Outline: as §1
# [9] = target: Gal(b1-4)Glc
# Outline: as §1
# [10] = target: Gal(b1-4)Glc6S
# Outline: as §1
# [11] = target: GlcA(b1-3)Gal
# Outline: as §1
# [12] = target: GlcNAc(a1-6)Gal(b1-4)GlcNAc
# Outline: as §1
# [13] = target: GlcNAc(b1-4)GlcNAc(b1-4)GlcNAc
# Outline: as §1
# [14] = target: GlcNAc(b1-4)[GlcNAc(b1-6)]GalNAc
# Outline: as §1
# [15] = target: GlcNAc(b1-6)GalNAc
# Outline: as §1
# [16] = target: Man(a1-2)Man(a1-3)[Man(a1-3)[Man(a1-6)]Man(a1-6)]Man(b1-4)GlcNAc(b1-4)GlcNAc
# Outline: as §1
# [17] = target: Man(a1-3)[Man(a1-6)]Man
# Outline: as §1
# [18] = target: Man(a1-3)[Man(a1-6)]Man(a1-6)[Man(a1-3)]Man(b1-4)GlcNAc(b1-4)GlcNAc
# Outline: as §1
# [19] = target: Man(a1-3)[Man(a1-6)]Man(b1-4)GlcNAc(b1-4)GlcNAc
# Outline: as §1
# [20] = target: Neu5Ac(a2-3)Gal(b1-3)[Neu5Ac(a2-3)Gal(b1-4)]GlcNAc
# Outline: as §1
# [21] = target: Neu5Ac(a2-3)Gal(b1-4)[Fuc(a1-3)]GlcNAc6S
# Outline: as §1
# [22] = target: Fuc(a1-2)Gal(b1-3)GlcNAc(b1-3)Gal(b1-4)Glc
# Outline: as §1
# [23] = target: Fuc(a1-2)Gal(b1-4)GlcNAc
# Outline: as §1
# [24] = target: Fuc(a1-2)Gal(b1-4)GlcNAc(b1-6)GalNAc
# Outline: as §1
# [25] = target: Fuc(a1-2)Gal(b1-4)[Fuc(a1-3)]GlcNAc(b1-2)Man(a1-3)[Fuc(a1-2)Gal(b1-4)[Fuc(a1-3)]GlcNAc(b1-2)Man(a1-6)]Man(b1-4)GlcNAc(b1-4)GlcNAc
# Outline: as §1
# [26] = target: Fuc(a1-2)Gal6S(b1-3)GlcNAc6S
# Outline: as §1
# [27] = target: Fuc(a1-2)[GalNAc(a1-3)]Gal(b1-3)GlcNAc
# Outline: as §1
# [28] = target: Fuc(a1-2)[GalNAc(a1-3)]Gal(b1-3)GlcNAc(b1-6)GalNAc
# Outline: as §1
# [29] = target: Fuc(a1-2)[GalNAc(a1-3)]Gal(b1-4)[Fuc(a1-3)]GlcNAc(b1-3)GalNAc
# Outline: as §1
# [30] = target: Gal(a1-3)Gal(b1-3)GlcNAc
# Outline: as §1
# [31] = target: Gal(b1-3)[GlcNAc(b1-6)]GalNAc
# Outline: as §1
# [32] = target: Gal(b1-4)GlcNAc(a1-6)Gal(b1-4)GlcNAc
# Outline: as §1
# [33] = target: Gal(b1-4)GlcNAc(b1-2)Man(a1-3)[Man(a1-6)]Man(b1-4)GlcNAc(b1-4)GlcNAc
# Outline: as §1
# [34] = target: Gal(b1-4)GlcNAc(b1-2)[Gal(b1-4)GlcNAc(b1-6)]Man(a1-6)[GlcNAc(b1-4)][Gal(b1-4)GlcNAc(b1-2)Man(a1-3)]Man(b1-4)GlcNAc(b1-4)GlcNAc
# Outline: as §1
# [35] = target: Gal(b1-4)GlcNAc(b1-3)Gal(b1-3)GalNAc
# Outline: as §1
# [36] = target: Gal(b1-4)GlcNAc(b1-3)Gal(b1-4)GlcNAc(b1-3)Gal(b1-4)GlcNAc(b1-3)Gal(b1-4)GlcNAc(b1-3)Gal(b1-4)GlcNAc(b1-2)Man(a1-3)[Gal(b1-4)GlcNAc(b1-3)Gal(b1-4)GlcNAc(b1-3)Gal(b1-4)GlcNAc(b1-3)Gal(b1-4)GlcNAc(b1-3)Gal(b1-4)GlcNAc(b1-2)Man(a1-6)]Man(b1-4)GlcNAc(b1-4)GlcNAc
# Outline: as §1
# [37] = target: Gal(b1-4)GlcNAc(b1-3)Gal(b1-4)[Fuc(a1-3)GlcNAc(b1-6)]Gal(b1-4)Glc
# Outline: as §1
# [38] = target: Gal(b1-4)GlcNAc(b1-3)[Gal(b1-4)GlcNAc(b1-6)]GalNAc
# Outline: as §1
# [39] = target: Gal(b1-4)GlcNAc6P
# Outline: as §1
# [40] = target: Gal6S(b1-3)GlcNAc6S
# Outline: as §1
# [41] = target: Gal6S(b1-4)GlcNAc6S
# Outline: as §1
# [42] = target: GalNAc(b1-4)Gal(b1-4)Glc
# Outline: as §1
# [43] = target: GalNAc3S(b1-4)GlcNAc3S
# Outline: as §1
# [44] = target: GlcNAc(b1-3)Gal(b1-4)GlcNAc(b1-3)Gal(b1-4)GlcNAc(b1-3)Gal(b1-4)GlcNAc(b1-2)Man(a1-3)[GlcNAc(b1-3)Gal(b1-4)GlcNAc(b1-3)Gal(b1-4)GlcNAc(b1-3)Gal(b1-4)GlcNAc(b1-2)Man(a1-6)]Man(b1-4)GlcNAc(b1-4)GlcNAc
# Outline: as §1
# [45] = target: GlcNAc(b1-3)[GlcNAc(b1-6)]Gal(b1-4)GlcNAc
# Outline: as §1
# [46] = target: Neu5Ac(a2-3)Gal
# Outline: as §1
# [47] = target: Neu5Ac(a2-3)Gal(b1-4)GlcNAc(b1-6)[Neu5Ac(a2-3)Gal(b1-3)]GalNAc
# Outline: as §1
# [48] = target: Neu5Ac(a2-3)Gal(b1-4)GlcNAc6S
# Outline: as §1
# [49] = target: Neu5Ac(a2-3)Gal6S(b1-4)GlcNAc
# Outline: as §1
# [50] = target: Neu5Ac(a2-3)[Neu5Ac(a2-6)]GalNAc
# Outline: as §1
# [51] = target: Gal(b1-4)GlcNAc(b1-3)GalNAc
# Outline: as §1
# [52] = target: Man(a1-2)Man(a1-3)[Man(a1-2)Man(a1-6)]Man(a1-6)[Man(a1-3)[Man(a1-6)]Man(a1-6)]Man(b1-4)GlcNAc(b1-4)GlcNAc
# Outline: as §1
# [53] = target: Man(a1-2)Man(a1-6)[Man(a1-3)]Man(a1-6)[Man(a1-2)Man(a1-2)Man(a1-3)]Man(b1-4)GlcNAc(b1-4)GlcNAc
# Outline: as §1
# [54] = target: Neu5Ac(a2-3)[GalNAc(b1-4)]Gal(b1-4)GlcNAc
# Outline: as §1
# [55] = target: Neu5Gc(a2-3)Gal(b1-3)GlcNAc
# Outline: as §1
binder,measurement,setting,value
B1,glycan array binding signal (z-score),[1],-0.162
same,glycan array binding signal (z-score),[2],-0.146
same,glycan array binding signal (z-score),[3],-0.159
same,glycan array binding signal (z-score),[4],-0.187
same,glycan array binding signal (z-score),[5],-0.163
same,glycan array binding signal (z-score),[6],-0.177
same,glycan array binding signal (z-score),[7],-0.192
same,glycan array binding signal (z-score),[8],-0.195
same,glycan array binding signal (z-score),[9],-0.152
same,glycan array binding signal (z-score),[10],-0.165
same,glycan array binding signal (z-score),[11],-0.179
same,glycan array binding signal (z-score),[12],-0.196
same,glycan array binding signal (z-score),[13],-0.156
same,glycan array binding signal (z-score),[14],-0.187
same,glycan array binding signal (z-score),[15],-0.175
same,glycan array binding signal (z-score),[16],3.76
same,glycan array binding signal (z-score),[17],7.87
same,glycan array binding signal (z-score),[18],7.04
same,glycan array binding signal (z-score),[19],6.62
same,glycan array binding signal (z-score),[20],-0.169
same,glycan array binding signal (z-score),[21],-0.195
B2,glycan array binding signal (z-score),[1],-0.254
same,glycan array binding signal (z-score),[22],-0.174
same,glycan array binding signal (z-score),[23],-0.302
same,glycan array binding signal (z-score),[24],-0.066
same,glycan array binding signal (z-score),[25],-0.133
same,glycan array binding signal (z-score),[26],2.66
same,glycan array binding signal (z-score),[27],-0.313
same,glycan array binding signal (z-score),[28],-0.099
same,glycan array binding signal (z-score),[29],10.7
same,glycan array binding signal (z-score),[30],-0.363
same,glycan array binding signal (z-score),[31],-0.225
same,glycan array binding signal (z-score),[32],-0.267
same,glycan array binding signal (z-score),[33],0.048
same,glycan array binding signal (z-score),[34],-0.412
same,glycan array binding signal (z-score),[35],-0.464
same,glycan array binding signal (z-score),[36],-0.144
same,glycan array binding signal (z-score),[37],-0.383
same,glycan array binding signal (z-score),[38],-0.453
same,glycan array binding signal (z-score),[39],0.085
same,glycan array binding signal (z-score),[40],2.28
same,glycan array binding signal (z-score),[41],2.43
same,glycan array binding signal (z-score),[42],0.174
same,glycan array binding signal (z-score),[43],2.05
same,glycan array binding signal (z-score),[44],0.059
same,glycan array binding signal (z-score),[45],-0.346
same,glycan array binding signal (z-score),[46],2.25
same,glycan array binding signal (z-score),[47],-0.035
same,glycan array binding signal (z-score),[48],4.5
same,glycan array binding signal (z-score),[49],2.67
same,glycan array binding signal (z-score),[50],3.03
B3,glycan array binding signal (z-score),[1],0.049
same,glycan array binding signal (z-score),[6],-0.252
same,glycan array binding signal (z-score),[51],5.13
same,glycan array binding signal (z-score),[52],4.33
same,glycan array binding signal (z-score),[53],4.93
same,glycan array binding signal (z-score),[54],-0.217
same,glycan array binding signal (z-score),[55],-0.177
